Results filed as inconclusive are left out. Where a call stands in place of a potency, no number is given. The source made the active and inactive calls. The call rests on the fitted dose curve; in most records, active means well fitted inhibition curve with a large enough effect in the signal ratio in the repeat runs, with a control signal flat; inconclusive means weak or mixed curves, or effect the other way; inactive means flat fitted curve, though single readings scatter; the % refers to the signal ratio.
target: D(2) dopamine receptor (Homo sapiens) (UniProt P14416); experiment: Dopamine D2 receptor (DRD2) small molecule antagonists, cell-based qHTS assay (AID 1963595); conditions: HEK293-DRD2 cAMP HTRF antagonist mode; series mostly up to 92.4 µM; activity change, negative = inhibition: at the top concentration
Method in brief: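 DRD2-HEK293; 0.1 mM Ro20-1724; cpd 10 min RT; NKH477 200 nM + quinpirole 12 nM, 30 min RT; HTRF cAMP (cAMP-d2/anti-cAMP cryptate), 665/620 nm ratio after 1 h.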

D(2) dopamine receptor (Homo sapiens), sequence (P14416 whole entry, looked up): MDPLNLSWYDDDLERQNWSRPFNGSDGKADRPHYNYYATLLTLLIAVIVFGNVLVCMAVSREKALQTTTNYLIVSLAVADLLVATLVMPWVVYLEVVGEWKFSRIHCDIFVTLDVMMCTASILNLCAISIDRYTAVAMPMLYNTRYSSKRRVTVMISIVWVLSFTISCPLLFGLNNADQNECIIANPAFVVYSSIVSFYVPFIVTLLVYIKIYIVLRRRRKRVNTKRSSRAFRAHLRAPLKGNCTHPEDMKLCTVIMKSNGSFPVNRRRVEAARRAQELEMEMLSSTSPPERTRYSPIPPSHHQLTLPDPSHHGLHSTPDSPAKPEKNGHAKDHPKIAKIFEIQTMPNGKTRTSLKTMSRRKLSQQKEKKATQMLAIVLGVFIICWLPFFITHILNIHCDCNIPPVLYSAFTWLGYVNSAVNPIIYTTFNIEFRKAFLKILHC

Structure (SMILES) | Potency | activity change, negative = inhibition
CCCCCCCCCC(CC)c1ccc(S(=O)(=O)O)cc1 (stereo not drawn) | inactive | –
COP(=S)(OC)Oc1cc(Cl)c(Cl)cc1Cl | inactive | –
CC(=O)C(C)(C)C | – | 5.86% (inactive)
CCOP(=O)(CN(CCO)CCO)OCC | – | 1.26% (inactive)
c1ccc(Nc2ccc3ccccc3c2)cc1 | inactive | –
Nc1ccc(Cl)cc1N | inactive | –
COC(=O)c1ccccc1CS(=O)(=O)NC(=O)Nc1nc(OC)cc(OC)n1 | – | -0.434% (inactive)
C1CN2CCN1CC2 | inactive | –
